# Hit rate of the full screen: of about 410,000 compounds, about 7,200 (1.8%) were called active. About 7% were inconclusive and are not listed. Shown is part of a subset that was picked to be rich in actives. Values without a mark were called inactive. Calls follow the shape of the dose curve; as a rule, active = well fitted activation curve with a large enough effect; inconclusive = small, poorly fitted or top-dose-only effect, or another doubt; inactive = no such curve, though single readings can be large or run the other way.
# Test: qHTS of TDP-43 Inhibitors; also: nearly all actives have a fitted effect of over 50% in size; as to growth rescue (activation): % of control where 0% means no effect
# Details: TDP-43 expressing yeast growth rescue, BacTiter-Glo, 24 h; series mostly up to 46.1 µM; growth rescue (activation): at the top concentration
# Description: The goal of this project is to identify new chemical probes capable of reversing the toxicity associated with TDP-43 which is associated with frontotemporal lobar degeneration and amyotrophic lateral sclerosis. These compounds will provide a complementary approach to deciphering the tangled mechanisms of toxicity and protection that we have uncovered through genome-wide genetic screens and are beginning to uncover in a large-scale proteomics analysis with mass spectroscopy.
# To this end, a miniaturized assay was developed to be screened against the Molecular Libraries Small Molecule Repository (MLSMR) to discover TDP-43 inhibitors. Please note that in the set-up this yeast-based assay compounds that inhibit as TDP-43, have a read-out as activators.
# NIH Chemical Genomics Center [NCGC]
# NIH Molecular Libraries Probe Centers Network [MLPCN]
# Assay Submitter (PI): Susan Lindquist, Whitehead Institute/MIT
# Dispense 2.5 microL yeast galactose medium per 1536-well plate, pin compound, dispense 2.5 microL TDP-43 expressing yeast in galactose medium at OD600=0.02 (pregrown in raffinose medium to mid-log phase) per well, incubate for 24 hr at 30 deg C, and cell growth will be measured using 5 microL of Bactiter/Glo reagent to entire plate and read using Luminescence Protocol in ViewLux.
# Potency is read from the fitted curve at half-maximal effect.
SMILES,growth rescue (activation) [%],Potency
S=c1[nH]nc2c3c4c(sc3ncn12)CCCC4,–,4.47 µM (active)
CC1CCN(Cc2nc(-c3ccc(Cl)cc3)no2)CC1,-5.38,–
CCOc1ccccc1C(=O)Nc1ccc2c(c1)N(C)C(=O)c1ccccc1S2,10.1,–
Cc1ccc(C(=O)Oc2ccc(C(=S)N3CCOCC3)cc2)cc1,26,–
Cc1cccc(NC(=O)CSC(N)=O)c1C,-0.179,–
CC(C)CC(=O)N/C(N)=N/c1nc2ccccc2s1,–,15.8 µM (active)
CCN(CCCNC(=O)c1cc(Nc2ccc(OC)cc2)nc2ccccc12)c1cccc(C)c1,20.5,–
Cc1cccc(-n2ccnc2SCC(=O)Nc2cccc3ccccc23)c1C,–,22.4 µM (active)
COc1ccc(CCNc2nc3c(-c4cccc(F)c4)nnn3c3ccccc23)cc1OC,17.4,–
Cc1ccc(CNC(=O)CCC(=O)N2CC(C)Sc3ccccc32)cc1 (stereo not given),21.1,–
CCOc1ccc(-c2nonc2NC(=O)c2oc3ccc(CC)cc3c2C)cc1,-12.6,–
CCOc1ccc(C(=O)N2CCN(CCc3ccccn3)CC2)cc1,19.5,–
CCOC(=O)c1cc2c(=O)n3ccccc3nc2n(CC2CCCO2)c1=NC(=O)c1ccc(C(C)(C)C)cc1 (stereo not given),3.37,–
CCn1c2ccccc2c2cc(CN3CCN(Cc4cccc(Cl)c4)CC3)ccc21,6.14,–
O=C(O)c1cc([N+](=O)[O-])c(Nc2cccc3ccccc23)c([N+](=O)[O-])c1,–,11.2 µM (active)
Cc1ccc(NC(=O)c2cn3c4c(ccc(Cl)c4c2=O)OC(C)C3)cc1C (stereo not given),8.62,–
COc1cccc(-c2cnc3c(NC(C)=O)cc(-c4cccc(NC(C)=O)c4)cn23)c1,0,–
CCOC(=O)c1ccc(NC(=O)c2nc(SCc3ccc(F)cc3)ncc2Cl)cc1,2.94,–
COc1ccc(NC(=O)C(=O)NCc2ccco2)cc1,19,–
Cc1nc(NC(=O)c2ccc3c(c2)OCCO3)ccc1Br,–,12.6 µM (active)
CCc1noc(C)c1C(=O)OCC(=O)c1ccc(NC(=O)CC(C)C)cc1,-3.44,–
Oc1ccc(-c2cccc(-c3ccc(O)cc3)c2)cc1,–,6.31 µM (active)
C/C(Cc1ccccc1)=N\NC(=O)CNC(=O)c1ccc2c(c1)OCCO2,5.25,–
O=C(CSc1nnnn1-c1ccc(O)cc1)c1ccc(F)cc1,17.1,–
Cc1cc(C)cc(-n2ccnc2SCC(=O)Nc2nc3ccccc3s2)c1,5.14,–

SMILES,growth rescue (activation) [%],Potency
COC(=O)c1ccc(CSc2nncn2N)cc1,-10.7,–
CCOC(=O)C1CCCN(C(=O)c2ccc3c(c2)sc2nc(-c4ccc(CC)cc4)cn23)C1 (stereo not given),19.4,–
COc1ccc(CNC(=O)COCc2cc(-c3cccs3)on2)cc1OC,4.8,–
COc1ccc2c(c1)CCC/C2=N\OC(=O)c1ccccc1F,–,11.2 µM (active)
O=C(CN1C(=O)COc2ccc(S(=O)(=O)N3CCOCC3)cc21)N1CCN(c2cccc(Cl)c2)CC1,12.5,–
COc1cc(OC)c(NC(=O)c2nc(-c3ccncc3)no2)cc1Cl,5.65,–
COc1ccccc1-c1n[nH]nc1C1=CC(=O)CC(C)(C)C1,0,–
O=C(c1ccc(CN2CCOCC2)cc1)N1CCN(c2ccccc2F)CC1,3.14,–
Cc1cc(OC(=O)c2ccccc2)c([N+](=O)[O-])c(=O)[nH]1,-3.46,–
O=C1C2C3C=CC(C4CC34)C2C(=O)N1c1nccs1 (stereo not given),21.6,–
O=C1C2C3C=CC(C3)C2C(=O)N1c1ccc(S(=O)(=O)Nc2nccs2)cc1 (stereo not given),-11.2,–
Cn1c(C(=O)Nc2cccc(C(F)(F)F)c2)cc2c(=O)n3ccccc3nc21,15,–
Cc1ccc2nc(COc3ccc(NC(=O)COc4ccccc4F)cc3)cc(=O)n2c1,-13.1,–
CCCCNC(=O)c1ccc(-n2c(=S)[nH]c3ccccc3c2=O)cc1,5.1,–
O=C(CSc1oc(-c2ccc(F)cc2)nc1S(=O)(=O)c1ccc(Br)cc1)NC1CCCCC1,11.8,–
Cc1ccc(CNS(=O)(=O)c2ccc3c(c2)N(C)CCO3)cc1,–,15.8 µM (active)
CCOc1ccc(NC(=O)CSc2nncn2C)cc1,-8.46,–
CCOc1ccc(/C=N/OCC(=O)NCc2cccs2)cc1,–,11.2 µM (active)
CCOC(=O)CSc1nc2ccc(C)cc2n2cnnc12,0.643,–
O=C(COC(=O)c1ccc(Cl)nc1)NCc1cccs1,16.7,–
CC(=O)c1ccc(S(=O)(=O)NCCC(=O)N2CCN(c3ccccn3)CC2)cc1,13.3,–
CCOC(=O)c1cccc(NC(=O)CCn2nnc3ccccc32)c1,-14.2,–
CCOc1ccc(C(=O)Nc2ccc3nc4c(c(Nc5ccccc5OC)c3c2)CCCC4)cc1,-14.8,–
COCCCNc1ccn2nc(-c3ccc(CC(C)C)cc3)cc2n1,–,17.8 µM (active)
O=C(OCc1ccc(-c2ccccc2)cc1)c1cccc(O)c1,-90.7,–

# — PubChem BioAssay AID652104 (National Center for Advancing Translational Sciences (NCATS), 2013)
